Results: PubChem BioAssay (Tox21)
Values without a mark were called inactive. Active and inactive are the calls of the source. Calls follow the shape of the dose curve; as a rule, active = well fitted cell-killing curve with a large enough effect in the repeat runs; inconclusive = weak or mixed curves, or effect the other way; inactive = flat fitted curve, though single readings scatter.

Experiment: qHTS assay to identify small molecule HDAC inhibitors - cell viability counter screen (AID 1259365); also: nearly all actives have a fitted effect of over 50% in size
Settings: HCT-116 viability, CellTiter-Glo ATP luminescence, 2 h; series mostly up to 92.4 µM; activity change, negative = cytotoxicity: at the top concentration
Excerpt: U.S. Tox21 Program National Center for Advancing Translational Sciences [NCATS] NIH Chemical Genomics Center [NCGC] U.S. Environmental Protection Agency [EPA] National Institutes of Environmental Health Sciences [NIEHS] National Toxicology Program [NTP] U.S. Food and Drug Administration [FDA] Tox21 Assay Overview: Histone deacetylases (HDACs) are a group of epigenetic enzymes that regulate gene expression by histone deacetylation. HDACs are capable of introducing epigenetic modifications and such aberrations contribute to the onset and progression of several human diseases, thus making HDACs a popular therapeutic target. For identifying endogenous class I/II HDAC inhibitors a homogenous, luminogenic HDAC I/II cell based assay was used to measure the relative activity of class I and II HDACs from cells. Wild type HCT-116 cells were used to screen Tox21 compound libraries for identifying class I/II HDAC inhibitors.
Tox21 Assay Protocol Summary: HCT-116 cells were dispensed at 1,500 per well in 5uL of culture medium into white solid bottom 1536-well plates (Greiner Bio-One, Monroe, NC) using a Multidrop Combi (Thermo Scientific, Waltham, MA) dispenser. The assay plates were incubated at 37 C and 5% CO2 for an overnight, and then 23nL of compounds dissolved in DMSO and positive control were transferred using a Pintool station (Wako, San Diego, CA). The assay plates were incubated at 37C and 5% CO2 for 2hr. After compound treatment, 4uL of CellTiter-Glo reagent (Promega Corporation, Madison, WI) was added to each well of the assay plates using Flying Reagent Dispenser (FRD, Aurora Discovery, San Diego, CA) and incubated the assay plates at room temperature for 30min. The luminescence signal was quantified using a ViewLux plate reader (Perkin Elmer, Shelton, CT).
% is scaled to controls: 0 for no effect and ±100 for the full control effect; potency is read from the fitted curve at half-maximal effect.

Point of comparison: CCOC(=O)c1c(N)sc2c1CCN(Cc1ccccc1)C2, “activity change, negative = cytotoxicity” value -10.6% [at 42.5 µM]. Against it:
- CN(C)CC/C=C1\c2ccccc2Sc2ccc(Cl)cc21 — higher, -4.12% [at 42.5 µM]
- COc1ccc(-c2cc(C(F)F)nn2-c2ccc(S(N)(=O)=O)cc2)cc1F — higher, -0.527% [at 42.5 µM]
- O=C1[C@@H]2[C@H]3CC[C@H](C3)[C@@H]2C(=O)N1CCCCN1CCN(c2ncccn2)CC1 — higher, -0.18% [at 42.5 µM]
- CC(=O)OCC(=O)[C@@]1(OC(C)=O)[C@@H](C)C[C@H]2[C@@H]3C[C@H](F)C4=CC(=O)C=C[C@]4(C)[C@@]3(F)[C@@H](O)C[C@@]21C — higher, -0.0928% [at 42.5 µM]
- Cc1c[nH]c2ccccc12 — higher, -0.589% [at 42.5 µM]
- CO[C@@H]1[C@@H](OC)[C@H](C)[C@@](O)(CC(=O)O)O[C@H]1[C@H](C)[C@H]1O[C@@]2(CC[C@@](C)([C@H]3CC[C@@](C)([C@@H]4O[C@@H]([C@H]5O[C@](C)(O)[C@H](C)C[C@@H]5C)C[C@@H]4OC4C[C@H](OC)[C@@H](OC)[C@H](C)O4)O3)O2)C[C@H](O)[C@H]1C (stereo not given in full) — lower, -14.9% [at 42.5 µM]
- CC[C@H]1OC(=O)[C@H](C)[C@@H](O[C@H]2C[C@@](C)(OC)[C@@H](O)[C@H](C)O2)[C@H](C)[C@@H](O[C@@H]2O[C@H](C)C[C@H](N(C)C)[C@H]2O)[C@](C)(O)C[C@@H](C)CN(C)[C@H](C)[C@@H](O)[C@]1(C)O — higher, -1.77% [at 42.5 µM]
- CC(C(=O)O)c1ccc(C(=O)c2cccs2)cc1 (stereo not given) — higher, -0.0865% [at 42.5 µM]
- CCN(CC)CCOC(=O)C(c1ccccc1)c1ccccc1 — higher, -6.61% [at 42.5 µM]
- CC(C)c1ccc(C(=O)N=C(N)N)cc1S(C)(=O)=O — higher, -0.739% [at 42.5 µM]
- Cc1cccc(C)c1NC(=O)c1cc(S(N)(=O)=O)c(Cl)cc1O — higher, 3.84% [at 42.5 µM]
- COc1cc(C(C)=O)ccc1OCCCN1CCC(c2noc3cc(F)ccc23)CC1 — higher, -1.57% [at 42.5 µM]
- CC(C)(C)C(O)/C=C/c1ccc2c(c1)OCO2 (stereo not given) — higher, -0.99% [at 42.5 µM]
- CCN(CC)CCNC(=O)c1cc(Cl)c(N)cc1OC — higher, -1.04% [at 42.5 µM]
- O[C@@H](CNC[C@H](O)[C@H]1CCc2cc(F)ccc2O1)[C@@H]1CCc2cc(F)ccc2O1 — higher, -1.57% [at 42.5 µM]
- CCCCC[C@H](O)/C=C/[C@H]1[C@H](O)CC(=O)[C@@H]1C/C=C\CCCC(=O)O — higher, 2.09% [at 42.5 µM]

Point of comparison: O=C(O)CCCc1c[nH]c2ccccc12, “activity change, negative = cytotoxicity” value -3.79%. Against it:
- C/C(C=O)=C\c1ccccc1 — higher, 2.24%
- COc1ccc(N)c([N+](=O)[O-])c1 — higher, -2.68%
- CC1=C2[C@@H]([C@H](C)CC[C@H]2/C=C(\C)C(=O)O)[C@H](O)C1 — higher, -2.61%
- CCCCCCCC(=O)Oc1c(Br)cc(C#N)cc1Br — lower, -8.1%
- CC(CN(CCN(CC(C)OCCO)CC(C)OCCO)CC(C)OCCO)OCCO (stereo not given) — higher, 0.642%
- COC(CC(C)CCCC(C)(C)O)OC (stereo not given) — higher, -0.183%
- O=CNNC=O — higher, -1.06%
- C1CCCCC1 — higher, 1.32%
- SCCc1cnccn1 — higher, 4.66%
- CCC1CCC(CCC(=O)O)C1 (stereo not given) — higher, -0.983%
- C=C(C)C(=O)OCCC(F)(F)C(F)(F)C(F)(F)C(F)(F)C(F)(F)C(F)(F)F — higher, 0.0512%
- O=C(O)CCS — higher, 1.94%
- CCNc1nc(N)nc(Cl)n1 — higher, 2.9%
- COc1ccc(-n2nc(C(F)F)cc2-c2ccc(S(C)=O)cc2)cc1 (stereo not given) — higher, -0.212%
- C1=CCC2CC=CC2C1 (stereo not given) — higher, 6.72%
- CC(C)OC(=O)c1ccccc1C(=O)OC(C)C — lower, -6.21%
- CC(=O)OCCC(C)CC(C)(C)C (stereo not given) — higher, 0.523%
- CCCCCC — higher, 6.69%
- NC(=O)CCCCC(N)=O — higher, 0.498%
- COC(C)(C)OC — higher, 1.06%

For CCN(Cc1cccc(S(=O)(=O)O)c1)c1ccc(C(=C2C=CC(=[N+](CC)Cc3cccc(S(=O)(=O)O)c3)C=C2)c2ccccc2S(=O)(=O)[O-])cc1, the Potency was 12.2 µM (active).
For CCN(Cc1cccc(S(=O)(=O)O)c1)c1ccc(C(=C2C=CC(=[N+](CC)Cc3cccc(S(=O)(=O)O)c3)C=C2)c2ccc(O)cc2S(=O)(=O)[O-])cc1, the Potency was 9.32 µM (active).
